The values below come from PubChem BioAssay.

Assay [1] is described as follows: liver-stage malaria parasite growth inhibition, primary screen, cell-based, HepG2, luciferase luminescence, HepG2 viability (AID 624349; in the data active = parasite load remaining mostly below about 12%, no sharp cut-off; inactive = mostly above about 10%;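 note: 100% = mean of DMSO negative control wells on the same plate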). As to conditions: P. berghei liver stage in HepG2, luciferase luminescence, concentration not given here; parasite load remaining: stronger effect = lower value; viability: measured here: HepG2 viability without parasites.
Assay [2] in a line: Cy5 fluorescence interference with SSB-bound oligo, artefact control for HCV NS3 helicase inhibitor project, biochemical, NIH Clinical Collection, E. coli SSB (AID 743268).
The test system of assay [3] is Hepatitis C virus NS3 helicase. Nature of the assay: HCV NS3 helicase inhibitors, primary screen, biochemical, fluorescence polarization, NIH Clinical Collection (AID 743270). As to conditions: NS3 helicase binding to Cy5-dT15 DNA, stronger effect = higher value, concentration not given here. On the technique in general: Polarisation of emitted light reports the rotation of a fluorescent probe.

Assay [4] addresses Single-stranded DNA-binding protein (Escherichia coli (strain K12)) (UniProt P0AGE0). Nature of the assay: E. coli SSB displacement from DNA, counter-screen for HCV NS3 helicase inhibitor project, biochemical, fluorescence polarization, NIH Clinical Collection (AID 743271; in the data active = inhibition above about 28%). The note with it: stronger effect = higher value, concentration not given here. In general terms: A counterscreen serves to expose hits that act by an unwanted route or on another target.

Assay [5] in a line: fluorescence interference in NS3h assay format, artefact control for HCV NS3 helicase inhibitor project, biochemical, NIH Clinical Collection (AID 743272).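 Note: HCV NS3 helicase with a Cy5 labelled single stranded DNA probe.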 As to conditions: fluorescence interference counterscreen, stronger effect = lower value.
In assay [6] the test system is Neuropilin-2 / VEGF-C interaction (human). Nature of the assay: inhibitors of NRP2–VEGF-C binding, biochemical, microplate binding format, z-score (AID 743281). As to conditions: microplate NRP2/VEGF-C binding assay; stronger effect = lower value.
A short description of assay [7]: stimulators of nuclear beta-catenin in C2C12, primary screen, imaging, WNT3A-conditioned medium, mouse C2C12, NPC library (AID 1117326; in the data active = nuclear beta-catenin stimulation mostly above about 4.2%, no sharp cut-off; inactive = mostly below about 10%). As to conditions: stronger effect = higher value.
Assay [8] has as its system Hepatitis C virus NS3 helicase. Description: HCV NS3 helicase inhibitors, primary screen, biochemical, fluorescence polarization, LOPAC1280 library (AID 687035; in the data active = inhibition above about 37%). As to conditions: Purified HCV NS3 helicase, Cy5-dT15 ssDNA binding fluorescence polarization; stronger effect = higher value; concentration not given here.
Assay [9] in a line: Cy5 fluorescence quenching or enhancement artefacts, artefact control for HCV NS3 helicase inhibitor project, biochemical, LOPAC1280 (AID 687037). As to conditions: Cy5-DNA-NS3h complex fluorescence interference counterscreen.

Molecules are shown by their SMILES. Where “and” joins values, the source holds several entries; their conditions need not be identical. Identical values can stand only once. Calls of active or inactive are those of the source. Unless noted, the rule behind the calls is not given here.

On to `COC1=C(OC)C(=O)C(CCCCCCCCCCO)=C(C)C1=O`, for which the parasite load remaining in [1] was 97.9% (inactive) and 55.5% (inactive). Also, the viability (usually a read-out of living cells in per cent, often relative to untreated cells) in [1] was 71.1% and 140%. The fluorescence ratio in [2] and in assay [5] was 0.94 (inactive) each time. Besides, the inhibition (in general, the relative decrease from the control value, in per cent) in assay [3] was -2.77% (inactive); in assay [4], 2.98% (inactive). Further, in [6], the z-score is -0.18 (inactive). Also, the nuclear beta-catenin stimulation in assay [7] (at 10 µM) was -0.4% (inactive); in [7] (stimulation, at 2 µM) it was -1.8%.
Turning to `CCc1c2c(nc3ccc(OC(=O)N4CCC(N5CCCCC5)CC4)cc13)-c1cc3c(c(=O)n1C2)COC(=O)[C@]3(O)CC`, the parasite load remaining in [1] was 136% (inactive) and 106% (inactive). For the same compound, the viability in assay [1] was 95.2% and 90.6%. Further, in [6], the z-score is -0.00941 (inactive). Further, the nuclear beta-catenin stimulation in assay [7] (at 10 µM) is 11.6% (inactive); in assay [7] (stimulation, at 2 µM), 1.5%.
Turning to `COc1cc(C(=O)NS(=O)(=O)c2ccccc2C)ccc1Cc1cn(C)c2ccc(NC(=O)OC3CCCC3)cc12`, in assay [1], the parasite load remaining is 103% (inactive) and 39.6% (inactive). Moreover, the viability in assay [1] is 73.8% and 104%. The figures for the fluorescence ratio in assay [2] and in assay [5] were 0.99 (inactive) and 1.03 (inactive), respectively. Besides, the inhibition in assay [3] is 16.2% (active); in assay [4], 25.3% (inactive). Also, the z-score in [6] was -5.32 (active). Also, the nuclear beta-catenin stimulation in assay [7] (at 10 µM) was 0.1% (inactive); in assay [7] (stimulation, at 2 µM) it was 0.4%.
Regarding `CC(C)(C)C(O)/C=C/c1ccc2c(c1)OCO2` (centres undefined), the parasite load remaining in [1] is 76% (inactive). The viability in assay [1] was found to be 68%. In addition, the fluorescence ratio is 0.94 (inactive) in assay [2] and 0.88 (inactive) in [5]. Moreover, the inhibition was -4.59% (inactive) in assay [3] and -2.76% (inactive) in assay [4]. In [6], the z-score was -0.389 (inactive). Besides, the nuclear beta-catenin stimulation was 0% (inactive) in [7] (at 10 µM) and 1.5% in assay [7] (stimulation, at 2 µM).
As to `O=C1c2cccc3c2[C@H](CCC3)CN1[C@@H]1CN2CCC1CC2`, the parasite load remaining in assay [1] is 80.1% (inactive). Moreover, the viability in assay [1] amounted to 69.6%. The fluorescence ratio in assay [2] is 0.94 (inactive); in assay [5] it was 0.96 (inactive). Moreover, the inhibition in assay [3] was -1.09% (inactive); in assay [4] it was 9.84% (inactive). Besides, in assay [6], the z-score was -0.136 (inactive). The nuclear beta-catenin stimulation in assay [7] (at 10 µM) is 0.4% (inactive); in assay [7] (stimulation, at 2 µM), 1.5%.
Consider `COC(=O)C1=C(C)NC(C)=C(C(=O)OC(C)C)C1c1cccc2nonc12` (centres undefined), for which the parasite load remaining in assay [1] was 105% (inactive) and 85.6% (inactive). Also, in assay [1], the viability is 74.3% and 66.7%. Besides, the fluorescence ratio was 1.01 (inactive) in assay [2] and 0.98 (inactive) in assay [5]. Besides, the inhibition in assay [3] is 6.73% (inactive); in assay [4] it was 4.52% (inactive). Also, in assay [6], the z-score is -2.69 (inactive). Moreover, the nuclear beta-catenin stimulation in [7] (at 10 µM) is 28.6% (inactive); in assay [7] (stimulation, at 2 µM) it was 0.3%.
Take `O=C1Nc2ccc(Cl)cc2[C@@](C#CC2CC2)(C(F)(F)F)O1`: the parasite load remaining in assay [1] is 46.6% (inactive) and 8.97% (inactive). Further, the viability in assay [1] is 69% and 64.5%. The fluorescence ratio in assay [2] and in assay [5] was 0.99 (inactive) throughout. In addition, the inhibition in assay [3] is 5.15% (inactive); in assay [4] it was 6.06% (inactive). Besides, the z-score in assay [6] is 0.939 (inactive). Besides, the nuclear beta-catenin stimulation in [7] (at 10 µM) is -0.8% (inactive); in assay [7] (stimulation, at 2 µM), 3.6%.
As for `Nc1ccc(O)c(C(=O)O)c1`, the parasite load remaining in assay [1] was 86.6% (inactive) and 106% (inactive) and 16.7% (inactive). In addition, the viability in assay [1] is 71.9% and 101% and 72%. Moreover, the fluorescence ratio in assay [2] and in assay [5] was 0.94 (inactive) each time. Further, the inhibition in assay [3] was 3.56% (inactive); in [4], 2.21% (inactive). For the same compound, in assay [6], the z-score is -0.236 (inactive). The nuclear beta-catenin stimulation is 2% (inactive) in assay [7] (at 10 µM) and 0.6% in assay [7] (stimulation, at 2 µM).
With `CN1CCN(c2c(F)cc3c(=O)c(C(=O)O)cn4c3c2SCC4)CC1`, in [1], the parasite load remaining is 99.2% (inactive) and 24.3% (inactive). Besides, the viability in assay [1] is 91.2% and 66%. In addition, the fluorescence ratio is 1.04 (inactive) in assay [2] and 0.99 (inactive) in assay [5]. The values for the inhibition in assay [3] and in [4] were -4.36% (inactive) and -3.18% (inactive), respectively. In addition, the compound was called inactive in assay [6]. Moreover, the nuclear beta-catenin stimulation in [7] (at 10 µM) is 1.2% (inactive); in [7] (stimulation, at 2 µM), -0.2%.
In the case of `O=C(NCCO[N+](=O)[O-])c1cccnc1`, the parasite load remaining in assay [1] is 31.4% (inactive) and 90.9% (inactive) and 44.6% (inactive). The viability in [1] is 48.5% and 74.2% and 98.5%. Also, the figures for the fluorescence ratio in [2] and in assay [5] were 1.04 (inactive) and 1.02 (inactive), respectively. The inhibition is 1.19% (inactive) in assay [3] and 0.67% (inactive) in assay [4]. Further, the z-score in assay [6] is -0.101 (inactive). Besides, the nuclear beta-catenin stimulation was -0.4% (inactive) in assay [7] (at 10 µM) and -0.5% in [7] (stimulation, at 2 µM).
In the case of `CN1CCN2c3ccccc3Cc3ccccc3C2C1` (centres undefined), the parasite load remaining in assay [1] is 78.7% (inactive) and 106% (inactive) and 104% (inactive). The inhibition in assay [8] was -3% (inactive). In addition, the fluorescence ratio (interference) in [9] was 0.9 (inactive). Moreover, the nuclear beta-catenin stimulation was 0.3% (inactive) in assay [7] (at 10 µM) and -0.9% in [7] (stimulation, at 2 µM).
On to `Cc1nc2ccc(CN(C)c3ccc(C(=O)N[C@@H](CCC(=O)O)C(=O)O)s3)cc2c(=O)[nH]1`, for which the parasite load remaining in assay [1] is 12.1% (inactive). Besides, the viability in assay [1] was found to be 89.6%. In addition, the fluorescence ratio in assay [2] and in [5] was 0.88 (inactive) throughout. The inhibition was -4.59% (inactive) in assay [3] and 17.7% (inactive) in assay [4]. Further, the compound was classed as inactive in [6]. In addition, the nuclear beta-catenin stimulation in assay [7] (at 10 µM) was 61.4% (active); in [7] (stimulation, at 2 µM), 62.4%.
Turning to `COc1cc(C(=O)NC2CCCNC2)cc(OC)c1OC` (centres undefined), the parasite load remaining in assay [1] is 134% (inactive). Further, the viability in assay [1] came to 80.6%. The fluorescence ratio in assay [2] was 1 (inactive); in assay [5], 0.98 (inactive). Further, the inhibition is 2.77% (inactive) in assay [3] and 2.98% (inactive) in [4]. In assay [6], the z-score is -0.315 (inactive). In addition, the nuclear beta-catenin stimulation in assay [7] (at 10 µM) was 22.4% (inactive); in [7] (stimulation, at 2 µM), 2.8%.
Take `O=C(c1ccc(F)cc1)C1CCN(CCn2c(=O)[nH]c3ccccc3c2=O)CC1`: the inhibition in assay [8] was 2% (inactive). Also, the fluorescence ratio (interference) in [9] is 1 (inactive). Besides, the nuclear beta-catenin stimulation is 0.6% (inactive) in assay [7] (at 10 µM) and -1.2% in [7] (stimulation, at 2 µM).
Consider `Fc1ccc(C(c2ccc(F)cc2)N2CCN(C/C=C/c3ccccc3)CC2)cc1`, for which the inhibition in assay [8] is -1% (inactive). Besides, the fluorescence ratio (interference) in assay [9] was 1 (inactive). Moreover, the nuclear beta-catenin stimulation in assay [7] (at 10 µM) was 1.1% (inactive); in assay [7] (stimulation, at 2 µM), -2.5%.
Taken in the same sequence, the figures for `CC(C)(Oc1ccc(CCNC(=O)c2ccc(Cl)cc2)cc1)C(=O)O` were -2% (inactive), 1.1 (inactive), 6.1% (inactive) and 5.1%.
Turning to `CC[N+](CC)(CC)CCOc1cccc(OCC[N+](CC)(CC)CC)c1OCC[N+](CC)(CC)CC`, the inhibition in assay [8] was -2% (inactive). In addition, the fluorescence ratio (interference) in [9] is 1 (inactive). Also, the nuclear beta-catenin stimulation is -0.5% (inactive) in [7] (at 10 µM) and -1.4% in [7] (stimulation, at 2 µM).
For `C[C@](N)(Cc1ccc(O)c(O)c1)C(=O)O`, the inhibition in assay [8] is -3% (inactive). Moreover, in assay [9], the fluorescence ratio (interference) was 1 (inactive). For the same compound, the nuclear beta-catenin stimulation in assay [7] (at 10 µM) was 2.9% (inactive); in assay [7] (stimulation, at 2 µM) it was 1.2%.
